{"source": "PubChem BioAssay AID504697", "about": "(The Scripps Research Institute Molecular Screening Center, 2011)", "note": "Active and inactive are the calls of the source.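 How the source made its calls: active means EC50 at or below 10 µM; inactive means EC50 above 10 µM.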"}
{"assay": "fluorescence interference artefacts, compound only, dose response, artefact control for cardiac thin filament activator project, biochemical, no RTF in test wells (AID 504697);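 further: emission near 535 nm under roughly 485 nm excitation as for IANBD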", "details": "compound-only fluorescence in RTF assay buffer with Ca2+ (no RTF in test wells), artifact counterscreen"}
{"smiles": "N=c1n(Cc2ccccc2)c2ccccc2n1CC(O)c1ccco1", "note": "(stereo not given)", "EC50": "> 71.5 µM (inactive)"}
{"smiles": "N#C/C(=C\\c1c[nH]c2ccccc12)C(=O)Nc1ncc(Cc2ccc(Cl)cc2Cl)s1", "EC50": "> 71.5 µM (inactive)"}
{"smiles": "CCOC(=O)N1CCN(C(=S)Nc2ccccc2C)CC1", "EC50": "> 71.4 µM (inactive)"}
{"smiles": "CCc1ccc2c(COC(=O)CNS(=O)(=O)c3ccc(NC(C)=O)cc3)cc(=O)oc2c1", "EC50": "> 71.5 µM (inactive)"}
{"smiles": "CCn1c(=O)c(C(=O)CN2CCCc3ccccc32)c(N)n(Cc2ccccc2)c1=O", "EC50": "62.2 µM (inactive)"}
{"smiles": "O=C(NC1CCCCC1)c1cc2nc3c(c(C(F)(F)F)n2n1)CCCC3", "EC50": "> 71.5 µM (inactive)"}
{"smiles": "CN(C)CCN(C)Cc1c2ccccc2c(CN(C)CCN(C)C)c2ccccc12", "EC50": "> 71.5 µM (inactive)"}
{"smiles": "CCOc1cc(/C=C2\\N=C(SC(C)C(N)=O)N(c3ccc(OC(F)F)cc3)C2=O)ccc1O", "note": "(stereo not given)", "EC50": "23.3 µM (inactive)"}
{"smiles": "Oc1ccc2ccc3cccc[n+]3c2c1", "EC50": "2.46 µM (active)"}
{"smiles": "O=C(O)c1ncc(-c2ccccc2)cn1", "EC50": "> 71.5 µM (inactive)"}
{"smiles": "c1ccc2[nH]c3cc4ncnc4cc3nc2c1", "EC50": "17.9 µM (inactive)"}
{"smiles": "CCN(CC)c1ccc(/C=c2\\sc3nc4ccccc4n3c2=O)c(O)c1", "EC50": "14.4 µM (inactive)"}
{"smiles": "Cc1ccccc1-n1nnnc1SCC(C)C", "EC50": "> 71.5 µM (inactive)"}
{"smiles": "CC(=O)/C(C=Nc1noc(C)c1Br)=C(\\C)O", "EC50": "> 71.6 µM (inactive)"}
{"smiles": "CC(C)(C)C(=O)/C=c1\\s/c(=C\\c2ccc(-c3ccc([N+](=O)[O-])cc3)o2)c(=O)n1CC(=O)NC(N)=O", "EC50": "1.72 µM (active)"}
